For 6 molecules, AC50 results are on record in publication PMC6792352, “Limited Chemical Structural Diversity Found to Modulate Thyroid Hormone Receptor in the Tox21 Chemical Library” (Environmental Health Perspectives, 2019).

The assay has as its system thyroid hormone receptor (endogenous TRα and TRβ). Details: species or system GH3-TRE-Luc (rat pituitary); GH3-TRE-Luc luciferase reporter, antagonist mode against 1 nM T3, loss of signal, qHTS. The settings on record: read-out: Average AC50 (uM) GH3-TRE-Antag, antagonist mode, 1 nM T3, no GH3 cytotoxicity hit.
In the case of `CC(=O)OCC(=O)[C@H]1CC[C@H]2[C@@H]3CCC4=CC(=O)CC[C@]4(C)[C@H]3CC[C@]12C` [Deoxycorticosterone acetate], the AC50 is 25.2 µM.
Under `COc1ccc2c(c1)c1c3n2CCN(C)C3=NCC1` [Metralindole] stands 28.1 µM.
For `O=c1cc(-c2ccccc2)oc2ccc3ccccc3c12` [5,6-Benzoflavone], the AC50 worked out at 7.88 µM.
Regarding `CC(C)CCCCCCCCCCCCCCC(=O)O` [Isooctadecanoic acid], the AC50 was 16.3 µM.
Then `Cc1ccc(-n2nc(C(C)(C)C)cc2NC(=O)Nc2ccc(OCCN3CCOCC3)c3ccccc23)cc1` [Doramapimod], with 45.9 µM; and `COC(=O)N[C@H](C(=O)N[C@@H](Cc1ccccc1)[C@@H](O)CN(Cc1ccc(-c2ccccn2)cc1)NC(=O)[C@@H](NC(=O)OC)C(C)(C)C)C(C)(C)C` [Atazanavir], with 19.5 µM.

The term AC50 denotes the concentration giving half of the maximal activity seen.
